Among all 360,000 compounds or so, about 11,000 (3.1%) were called active. Not shown: some 4% with an inconclusive outcome. The entries come from a sample that favours actives as a whole. Unmarked numbers belong to inactive results. Calls come from the whole dose curve; as a rule, active = well fitted inhibition curve with a large enough effect; inconclusive = small, poorly fitted or top-dose-only effect; inactive = no such curve, though single readings can be large or run the other way.
biological target: Schistosoma mansoni thioredoxin glutathione reductase (TGR) (UniProt Q962Y6); experiment: qHTS Assay for the Inhibitors of Schistosoma Mansoni Peroxiredoxins; conditions: purified TGR, DTNB reduction, TNB absorbance 405 nm; series mostly up to 114 µM; activity change, negative = inhibition: at the top concentration; note: nearly all actives have a fitted effect of over 60% in size
Procedure, shortened: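 Kinetic colorimetric format: TGR-catalysed, NADPH-driven DTNB reduction monitored via TNB absorbance. Enzyme dispensed at 20 nM; compound exposure 15 min at room temperature before reaction start.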
% is set by controls: 0 for no effect and ±100 for the full control effect; potency is the fitted concentration of half-maximal effect.

Row | SMILES | activity change, negative = inhibition | Potency
1 | CCc1ccc(CNC(=O)c2cc3cc4ccc(OC)cc4nc3o2)cc1 | 15% | –
2 | CCOc1ccccc1C(=O)NCc1ccc2c(c1)CCN2C(=O)c1ccc(F)cc1 | 0.127% | –
3 | CCOc1ccc(-n2c(SCC(=O)NCc3ccccc3)nc3n[nH]c(C)c3c2=N)cc1 | -2.25% | –
4 | COC(=O)c1ccccc1NC(=O)c1ccc(COc2ccccc2Cl)o1 | 4.06% | –
5 | Cc1cc(C)c(NC(=O)CSc2nc3nccnc3c(=O)n2CCc2c[nH]c3ccccc23)c(C)c1 | -4.93% | –
6 | O=C(CCCCn1c(=O)c2ccccc2n(CC(=O)Nc2cccc(C(F)(F)F)c2)c1=O)NCc1ccc2c(c1)OCO2 | -1.07% | –
7 | O=C(Nc1cc(-c2nc3ccccc3o2)ccc1Cl)c1cc([N+](=O)[O-])ccc1N1CCOCC1 | -0.536% | –
8 | CCCCn1c(=N)c(S(=O)(=O)c2ccccc2)cc2c(=O)n3cccc(C)c3nc21 | 11.7% | –
9 | CC1CCCN(c2cc3c(cc2F)c(=O)c(S(=O)(=O)c2cccc(Cl)c2)cn3Cc2ccccc2)C1 (configuration not stated) | -1.38% | –
10 | CCOc1ccc(NC(=O)c2c(NC(=O)Cc3ccccc3)sc3c2CCC(C)C3)cc1 (configuration not stated) | -1.16% | –
11 | COc1ccc(-n2ccn(CC(=O)Nc3ccc(C)c(C)c3)c(=O)c2=O)cc1OC | -11.1% | –
12 | CC(=O)c1ccc(NC(=O)CSc2nnc(NC(=O)Nc3ccccc3)s2)cc1 | 1.64% | –
13 | CCc1cc(C(c2ccccc2OC)N2CCOCC2)c(NC(=O)c2ccccc2)s1 (configuration not stated) | – | 20 µM (active)
14 | CN(C)c1ccc(NC(=O)CSc2nc(-c3ccco3)cc(C(F)(F)F)n2)cc1 | 5.41% | –
15 | O=C(/C=C\NCC(=O)c1ccccc1)c1ccccc1 | – | 28.2 µM (active)
16 | CCCCCCC(=O)N(O)C1CC(=O)N(c2ccccc2)C1=O (configuration not stated) | – | 0.282 µM (active)
17 | O=C(/C=C/c1ccc(F)cc1)NC(=S)NNC(=O)c1cccnc1 | -1.91% | –
18 | Cc1ccc(S(=O)(=O)N2CCCc3cc(NS(=O)(=O)c4cc(C)ccc4C)ccc32)cc1 | 6.35% | –
19 | COc1ccc(C(=O)COC(=O)CCCC(=O)Nc2cc(C(F)(F)F)ccc2Cl)cc1 | -11.9% | –
20 | Cc1c(Cl)cccc1NC(=O)NCc1ccc(C)n1C | – | 35.5 µM (active)
21 | COc1ccc(NC(=O)CCc2nnc3n(CC(C)C)c(=O)c4ccccc4n23)cc1OC | 2.05% | –
22 | COC(=O)N(NC(=O)C(O)(C(C)C)C(C)C)c1ccccc1 | -2.07% | –
23 | CCOc1ccc(NC(=O)CCc2c(C)nn(-c3ccc(N4CCCC4)nn3)c2C)cc1 | 2.21% | –
24 | Cn1cnnc1Sc1ccc(S(C)(=O)=O)cc1[N+](=O)[O-] | – | 35.5 µM (active)
25 | O=C(CCS(=O)(=O)c1ccccc1)Nc1nc2c(s1)CCCC2 | – | 50.1 µM (active)
26 | Cc1cccc(C)c1NC(=O)CCCSc1nnc(-c2ccco2)n1-c1ccccc1 | – | 89.1 µM (active)

Row | SMILES | activity change, negative = inhibition | Potency
27 | CCN1N=C(c2ccccc2)CCC1=O | -0.45% | –
28 | COC(=O)c1cc(S(=O)(=O)N2CCN(c3cc(Cl)ccc3C)CC2)c[nH]1 | 2.69% | –
29 | CC1CCCN(C(=O)c2cc(-c3ccco3)nc3ccccc23)C1 (configuration not stated) | – | 31.6 µM (active)
30 | COc1ccc(N/C=C(\C2OC(=O)c3ccccc32)[N+](=O)[O-])cc1 (configuration not stated) | -2.72% | –
31 | COc1cccc(NC(C)=[N+](C)CCNS(=O)(=O)c2ccc(Cl)cc2)c1 | – | 31.6 µM (active)
32 | CCc1ccccc1NC(=O)CSc1nc(C)c(C(=O)Nc2ccccc2)c(-c2ccc(Cl)cc2)c1C#N | -0.637% | –
33 | Cc1ccc(-c2csc(-c3c[nH]c4ccccc34)n2)cc1 | 11.5% | –
34 | Cc1ccc(C(=O)N2c3ncnn3C3(CCCCC3)[C@@H]3CCCC[C@@H]32)cc1 | -0.658% | –
35 | CCOC(=O)C1=C(O)/C(=C/c2cc(C)n(-c3ccccc3)c2C)N=C1C | – | 28.2 µM (active)
36 | Cc1nn(C(=O)c2ccoc2C)c(N)c1-c1ccccc1 | 0.165% | –
37 | CCN(CCCNC(=O)c1ccc(Sc2ccc(C)cc2)c(NC(C)=O)c1)c1cccc(C)c1 | 1.43% | –
38 | COc1ccc(-n2nc(C(=O)NCCc3ccc(Cl)cc3)c3c4ccccc4n(C)c3c2=O)cc1Cl | 8.82% | –
39 | C=CCOc1cccc(C2C(C(=O)c3ccc(C)o3)=C(O)C(=O)N2c2nnc(C)s2)c1 (configuration not stated) | – | 28.2 µM (active)
40 | CC1CC(C)CN(C(=O)CSc2ccsc2[N+](=O)[O-])C1 (configuration not stated) | -19.5% | –
41 | N#CC1=C(N)Oc2c(ccc3cccnc23)C1c1ccncc1 (configuration not stated) | -14.3% | –
42 | O=C(O)CCn1cc(/C=C/C(=O)c2ccc(Cl)cc2)c(-c2cccc(Br)c2)n1 | 8.71% | –
43 | O=C(O)c1ccc(Nc2nc(-c3ccccc3)c3cc(Br)ccc3n2)cc1 | 1.15% | –
44 | O=C(Cn1c(=O)n(Cc2cccs2)c(=O)c2cccnc21)Nc1ccc(F)cc1 | -3.83% | –
45 | Cc1ccsc1C1C(C#N)=C(N)OC2=C1C(=O)CC(C)(C)C2 (configuration not stated) | 0.359% | –
46 | Cc1cccc(-n2ncc(C(=O)N3CCc4ccccc4C3)c2C2CCN(C(=O)OC(C)(C)C)CC2)c1 | -1.72% | –
47 | COc1ccc(CCNC(=O)c2cn(C)c3ccc(S(=O)(=O)N(C)C4CCCCC4)cc3c2=O)cc1OC | 25.8% | –
48 | Cc1ccc(CCNC(=O)c2ccc(CNS(=O)(=O)c3ccc(C)cc3)cc2)cc1 | -4.55% | –
49 | O=C(Nc1ncc2c(n1)-c1ccccc1OC2)c1ccc(Cl)cc1 | -18.3% | –
50 | CCc1nn(CC(=O)NCC(C)c2ccccc2)c(=O)c2cc3occc3n12 (configuration not stated) | -3.19% | –
51 | COCCN(Cc1ccco1)C(=O)Cn1ncc2c([nH]c3ccccc32)c1=O | -24.7% | –
52 | CC(C)(CCl)C(=O)Nc1ccc(Sc2ccc(F)cc2)cc1 | 0% | –

Source: PubChem BioAssay AID485364 (National Center for Advancing Translational Sciences (NCATS), 2010)
